# What was measured:
# Format in all cases: functional
# Plasmodium falciparum [1] = assay: GSK_TCMDC: Inhibition of Plasmodium falciparum 3D7 in whole red blood cells, using parasite LDH activity as an index of growth. Test compounds present at 2uM
# Plasmodium falciparum [2] = assay: GSK_TCMDC: Inhibition of Plasmodium falciparum Dd2 in whole red blood cells, using parasite LDH activity as an index of growth. Test compounds present at 2uM
# HepG2 = assay: GSK_TCMDC: Percent inhibition of human HepG2 cell line. Test compounds present at 10uM.
smiles,measurement,setting,value
CCCCCC(C)C(C)c1cc(O)c2c(c1)OC(C)(C)CC2(O)c1ccnn1C (centres undefined),Inhibition,Plasmodium falciparum [1],98%
same,Inhibition,Plasmodium falciparum [2],95%
same,Inhibition,HepG2,20%
Cc1ccc(NC(=O)c2cccc(CN3CCCN(CC4CCCCC4)CC3)c2)cc1F.O=C(O)C(F)(F)F,Inhibition,Plasmodium falciparum [1],85%
same,Inhibition,Plasmodium falciparum [2],42%
same,Inhibition,HepG2,22%
c1cn(CCCNc2ncc(-c3ccsc3)c(-c3nccs3)n2)cn1,Inhibition,Plasmodium falciparum [1],94%
same,Inhibition,Plasmodium falciparum [2],51%
same,Inhibition,HepG2,0%
O=C(Nc1ccc(CN2CCOCC2)cc1)c1ccc(-c2ccc(Cl)cc2)o1,Inhibition,Plasmodium falciparum [1],98%
same,Inhibition,Plasmodium falciparum [2],11%
same,Inhibition,HepG2,22%
N#Cc1ccc(NC(=O)Nc2ccc(OC(F)(F)F)cc2)cc1,Inhibition,Plasmodium falciparum [1],98%
same,Inhibition,Plasmodium falciparum [2],91%
same,Inhibition,HepG2,43%
CNC(=O)/C=C/c1cc(NC(=O)Nc2ccnc3c(Br)cccc23)ccc1OC,Inhibition,Plasmodium falciparum [1],95%
same,Inhibition,Plasmodium falciparum [2],68%
same,Inhibition,HepG2,12%
CC1(C)[C@H]2CC[C@@H](CNc3nc(NCCc4c[nH]cn4)nc(NCc4cc(F)ccc4F)n3)[C@@H]1C2,Inhibition,Plasmodium falciparum [1],100%
same,Inhibition,Plasmodium falciparum [2],91%
same,Inhibition,HepG2,0%
Br.CCOC(=O)c1c(CNc2ccncc2)n(C)c2cc(Br)c(OC(C)=O)cc12,Inhibition,Plasmodium falciparum [1],96%
same,Inhibition,Plasmodium falciparum [2],93%
same,Inhibition,HepG2,0%
Cc1cc(=O)c(-c2ccc(OCc3ccc(OC(F)(F)F)cc3)cc2)c(C)[nH]1,Inhibition,Plasmodium falciparum [1],97%
same,Inhibition,Plasmodium falciparum [2],92%
same,Inhibition,HepG2,3%
CN(C)CCC1CCCc2ccc(NC(=O)Nc3ccc(-c4ccncc4)c4ccccc34)cc21.Cl (centres undefined),Inhibition,Plasmodium falciparum [1],89%
same,Inhibition,Plasmodium falciparum [2],27%
same,Inhibition,HepG2,34%
FC(F)(F)c1ccc2[nH]c(-c3ccc(-c4ccc(CNCc5cnn(-c6ccccc6)n5)cc4)cc3)nc2c1.O=C(O)C(F)(F)F,Inhibition,Plasmodium falciparum [1],100%
same,Inhibition,Plasmodium falciparum [2],76%
same,Inhibition,HepG2,35%
NC(=O)CCC(NC(=O)CNC(=O)Nc1cccc(C(F)(F)F)c1)C(=O)O (centres undefined),Inhibition,Plasmodium falciparum [1],97%
same,Inhibition,Plasmodium falciparum [2],93%
same,Inhibition,HepG2,1%
CS(=O)(=O)Cc1ccc(Nc2nccc(NC3CCN(c4nccc(C(F)(F)F)n4)CC3)n2)cc1,Inhibition,Plasmodium falciparum [1],88%
same,Inhibition,Plasmodium falciparum [2],23%
same,Inhibition,HepG2,34%
Cc1c(S(=O)(=O)Nc2cccc(CCN3CCCCC3CCN3CCCC3)c2)sc2ccc(Cl)cc12 (centres undefined),Inhibition,Plasmodium falciparum [1],93%
same,Inhibition,Plasmodium falciparum [2],10%
same,Inhibition,HepG2,22%
CO/C(=C\C=C\c1cc2cc(Cl)c(Cl)cc2[nH]1)C(=O)NC1CCN(CCNc2ccccc2)CC1,Inhibition,Plasmodium falciparum [1],100%
same,Inhibition,Plasmodium falciparum [2],98%
same,Inhibition,HepG2,60%
CCOc1cc(C2C(C(=O)OC(C)C)=C(C)NC3=C2C(=O)CC(c2ccc(Cl)cc2)C3)ccc1OC(C)=O (centres undefined),Inhibition,Plasmodium falciparum [1],90%
same,Inhibition,Plasmodium falciparum [2],20%
same,Inhibition,HepG2,16%
Cl.O=S(=O)(c1ccc(OCc2ccc(Cl)cc2)cc1)c1cc2c(cc1OCc1ccccc1)CCN(CC1CC1)CC2,Inhibition,Plasmodium falciparum [1],82%
same,Inhibition,Plasmodium falciparum [2],0%
same,Inhibition,HepG2,19%
CCOC(=O)NC1=NC(C)(C)N(OCCCOc2ccc(C)cc2C)C(NC(=O)OCC)=N1,Inhibition,Plasmodium falciparum [1],95%
same,Inhibition,Plasmodium falciparum [2],98%
same,Inhibition,HepG2,63%
Br.CCCCCCn1c2c(c(=N)c3c1CCC3)CCC2,Inhibition,Plasmodium falciparum [1],97%
same,Inhibition,Plasmodium falciparum [2],83%
same,Inhibition,HepG2,32%
O=C(Nc1cccc(C(F)(F)F)c1)c1ccc(S(=O)(=O)NC2CCN(CC3CCCCC3)CC2)cc1.O=C(O)C(F)(F)F,Inhibition,Plasmodium falciparum [1],83%
same,Inhibition,Plasmodium falciparum [2],0%
same,Inhibition,HepG2,25%
COc1ccc(S(=O)(=O)N2CCC(NS(=O)(=O)c3ccc(F)cc3)CC2)cc1,Inhibition,Plasmodium falciparum [1],80%
same,Inhibition,Plasmodium falciparum [2],0%
same,Inhibition,HepG2,3%
COc1ccc2ncc(F)c([C@H](O)CN3CCC(NCc4ccc5c(c4)NC(=O)CS5)CC3)c2c1.Cl,Inhibition,Plasmodium falciparum [1],100%
same,Inhibition,Plasmodium falciparum [2],98%
same,Inhibition,HepG2,7%
Cc1nc2c(c(O)c1Cl)-c1ccc(Oc3cccc(C(F)(F)F)c3)cc1C2=O,Inhibition,Plasmodium falciparum [1],98%
same,Inhibition,Plasmodium falciparum [2],97%
same,Inhibition,HepG2,25%
COc1cc(C(=O)N2CCOC(CCN3CCc4c(c5ccccc5n4C)C3)(c3ccc(Cl)c(Cl)c3)C2)cc(OC)c1OC (centres undefined),Inhibition,Plasmodium falciparum [1],87%
same,Inhibition,Plasmodium falciparum [2],68%
same,Inhibition,HepG2,16%
Nc1c2c(nc3ccc(C(=O)Nc4ccc(Br)cc4)cc13)CCCC2,Inhibition,Plasmodium falciparum [1],100%
same,Inhibition,Plasmodium falciparum [2],99%
same,Inhibition,HepG2,40%
COc1cc2c(cc1N(C(C)C)S(=O)(=O)c1sc3ccc(Cl)cc3c1C)CCNCC2.Cl,Inhibition,Plasmodium falciparum [1],91%
same,Inhibition,Plasmodium falciparum [2],70%
same,Inhibition,HepG2,98%
COc1ccc(CNCCCCCCCNCc2ccc(Cl)c(Cl)c2)cc1Cl,Inhibition,Plasmodium falciparum [1],90%
same,Inhibition,Plasmodium falciparum [2],18%
same,Inhibition,HepG2,27%
CN1CCN(Cc2ccc(-c3cc4nccc(Nc5ccc(Oc6ccccc6)cc5)c4cc3Cl)o2)CC1,Inhibition,Plasmodium falciparum [1],100%
same,Inhibition,Plasmodium falciparum [2],99%
same,Inhibition,HepG2,3%

# Reference: ChEMBL document CHEMBL1157539, “Thousands of chemical starting points for antimalarial lead identification” (Nature, 2010)
